# Data published in PubChem BioAssay.
# Where “and” joins values, the source holds several entries; their conditions need not be identical. Equal entries are not always repeated. Calls of active or inactive are those of the source. Cut-off read from the data, not from the text of the source, unless noted: active = inhibition above about 80%; inactive = the rest.
# Legend:
# [1] = growth inhibition, single agent or in combination, cell-based, chromothripsis tumors, cisplatin or BGB combos (AID 1671449); settings: LFS_MB_P medulloblastoma cells;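 note: cells exposed for 96 hours; 0% = vehicle DMSO and 100% = killing by high DMSO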
# [2] = growth inhibition, single agent and combos, cell-based, chromothripsis tumors, cisplatin or BGB combos (AID 1671450); settings: HDN33 neuroblastoma cells, stronger effect = higher value;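 note: cells exposed to compound for four days; 0% = vehicle DMSO and 100% = cell killing by high DMSO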
# [3] = growth inhibition, single agents and combos, ICB984, cell-based, cisplatin or BGB combos, synergistic combos for chromothripsis tumors (AID 1671451; call rule not given here;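 note: cells exposed for 96 hours before readout; 0% = vehicle DMSO and 100% = killing by high DMSO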); settings: ICB984 medulloblastoma cells, drug combinations, stronger effect = higher value
# [4] = growth inhibition, single agents and combos, LFS_MB_1R, cell-based, cisplatin or BGB combos, synergistic combos for chromothripsis tumors (AID 1671452); settings: LFS_MB_1R medulloblastoma cells, stronger effect = higher value;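 note: cells exposed for 96 hours before readout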
# [5] = growth inhibition, single agents and combos, HTB85, cell-based, BGB or cisplatin IC20 combos, synergistic combos for chromothripsis tumors (AID 1671453); settings: HTB85 osteosarcoma cells, drug combinations, stronger effect = higher value;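 note: cells exposed for 96 hours before readout; 0% = vehicle DMSO and 100% = high DMSO killing control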
# [6] = growth inhibition, single agents and combos, CRL2098, cell-based, BGB or cisplatin IC20 combos, synergistic combos for chromothripsis tumors (AID 1671454); settings: CRL2098 osteosarcoma cells, drug combinations, stronger effect = higher value;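 note: cells exposed for 96 h before readout; 0% = vehicle DMSO and 100% = killing by high DMSO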
# [7] = growth inhibition, single agents and combos, HD-MB03, cell-based, BGB or cisplatin IC20 combos, synergistic combos for chromothripsis tumors (AID 1671455; in the data active = inhibition above about 83%;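 note: 0% = vehicle DMSO and 100% = high DMSO as cytotoxic control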); settings: HD-MB03 medulloblastoma cells, stronger effect = higher value
# [8] = growth inhibition, single agents and combos, UWB1.289, cell-based, BGB or cisplatin combos, synergistic combos for chromothripsis tumors (AID 1671456); settings: UWB1.289 ovarian carcinoma cells, stronger effect = higher value;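 note: cells exposed to compound for four days; 0% = vehicle DMSO and 100% = killing by high DMSO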
# [9] = growth inhibition, single agents and combos, LFS_MB_2R, cell-based, cisplatin combos, synergistic combos for chromothripsis tumors (AID 1671457); settings: LFS_MB_2R medulloblastoma cells, stronger effect = higher value;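 note: cells exposed to compound for four days before readout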
# [10] = growth inhibition, MDA-MB-436, cell-based, BGB or cisplatin combos, synergistic combos for chromothripsis tumors (AID 1671458; call rule not given here;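 note: cells exposed for 96 hours; 0% = vehicle DMSO and 100% = killing by high DMSO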); settings: MDA-MB-436 breast carcinoma growth inhibition, drug combinations, stronger effect = higher value
# [11] = UWB1.289_BRCA1 ovarian cancer growth, cell-based, BGB or cisplatin combinations (AID 1671459); settings: UWB1.289 BRCA1 ovarian carcinoma, drug combinations, stronger effect = higher value
# [12] = drug combination toxicity in non-malignant astrocytes – cell-based, BGB or cisplatin IC20 combos, cytotoxicity control for chromothriptic childhood tumor combination screen (AID 1671460); settings: Human astrocytes, viability inhibition, drug combinations, at 0.5 µM, stronger effect = higher value;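 note: cells exposed to compounds for 96 hours before viability readout; 0% = vehicle and 100% = killing control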
# [13] = BT084 cell growth, single and combined drugs, ICGC_MB145, cisplatin and BGB IC40 combos (AID 1671461); settings: BT084 medulloblastoma cells, drug combinations, stronger effect = higher value;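 note: cells exposed to drugs for 96 hours; 0% = vehicle DMSO and 100% = high DMSO full killing control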
# [14] = RCMB18 cell growth, single agent and combined, cisplatin and BGB IC40 combos (AID 1671462); settings: RCMB18 medulloblastoma cells, stronger effect = higher value;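 note: cells exposed to compound for four days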
# [15] = CRL1545 cell growth, single agent and combined, cisplatin and BGB IC20 combos (AID 1671464); settings: CRL1545 osteosarcoma cells, stronger effect = higher value;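 note: cells exposed to compound for 96 hours before readout; 0% = vehicle DMSO and 100% = high DMSO killing control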
# [16] = galactose survival enhancers in mitochondrial complex I cybrids – cell-based, galactose medium, ATP luminescence, primary screen (AID 1645843;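 active = z-score of at least 1.8 in each of two replicates, scored against plate mean and spread of sample wells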;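 note: positive z means more ATP and so rescue of galactose-driven cybrid death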); settings: complex I mutant cybrid cells, 72 h, stronger effect = higher value
# [17] = measured here: combination with BGB IC40, at 0.05 µM
# [18] = measured here: with BGB IC20 combination, at 0.5 µM
# [19] = measured here: with cisplatin IC20 combination, at 0.5 µM
# [20] = measured here: combination with cisplatin, at 0.5 µM
# [21] = measured here: combination with cisplatin, at 5 µM
compound,measurement,setting,value
CNc1cc(-c2cccc(Cl)c2Cl)nc(N)n1,inhibition,"[1]; at 0.5 µM, stronger effect = higher value",-8.18% (inactive) and -26.7% (inactive)
same,inhibition,"[1]; measured here: combination with BGB IC20, at 0.005 µM",12.7% and 6.36%
same,inhibition,"[1]; measured here: combination with BGB IC40, at 0.005 µM",-26.9% and -34.5%
same,inhibition,[1]; [17],-17.6% and -7.49%
same,inhibition,"[1]; measured here: combination with cisplatin, at 0.5 µM, stronger effect = higher value",-22.4% and -20%
same,inhibition,"[1]; measured here: combination with cisplatin, at 5 µM, stronger effect = higher value",-7.76% and -6.35%
same,inhibition,"[2]; BGB combo, at 5 µM",48.2% and 55.5%
same,inhibition,[2]; at 0.5 µM,-17.8% (inactive) and -6.13% (inactive)
same,inhibition,"[2]; cisplatin combo, at 5 µM",48.9% and 48.7%
same,inhibition,[2]; [18],-27.7% and -11%
same,inhibition,[2]; [19],-24.8% and -0.815%
same,inhibition,"[2]; single agent, at 5 µM",76.2% and 85.6%
same,inhibition,"[3]; BGB IC20 combo, at 0.005 µM",-21.8% and -29.5%
same,inhibition,"[3]; BGB IC40 combo, at 0.005 µM",-56.1% and -31.8%
same,inhibition,"[3]; BGB IC40 combo, at 0.05 µM",-22.7% and -34.1%
same,inhibition,[3]; at 0.5 µM,-44.2% (inactive) and -25.3% (inactive)
same,inhibition,"[3]; cisplatin combo, at 0.05 µM",-27.5% and -41.1%
same,inhibition,"[3]; cisplatin combo, at 0.5 µM",-72.1% and -45.6%
same,inhibition,"[3]; cisplatin combo, at 5 µM",-47.7% and -22.7%
same,inhibition,"[3]; measured here: 5 uM single agent, at 5 µM",-10.2% and -10.7%
same,inhibition,[4]; at 0.5 µM,-34.6% (inactive) and -4.83% (inactive)
same,inhibition,[4]; [17],-68.3% and -4.85%
same,inhibition,[4]; [20],-61.7% and -26.6%
same,inhibition,[4]; [21],-37.7% and -6.6%
same,inhibition,[5]; at 0.5 µM,-10% (inactive) and -11.4% (inactive)
same,inhibition,"[5]; measured here: with BGB IC20, at 0.5 µM",-16.2% and -6.99%
same,inhibition,"[5]; measured here: with BGB IC20, at 5 µM",35.9% and 44.4%
same,inhibition,"[5]; measured here: with cisplatin IC20, at 0.5 µM",-19.3% and -24.6%
same,inhibition,"[5]; measured here: with cisplatin IC20, at 5 µM",46.5% and 52.3%
same,inhibition,"[5]; single agent, at 5 µM",86.8% and 87.8%
same,inhibition,[6]; at 0.5 µM,-44.3% (inactive) and -58.9% (inactive)
same,inhibition,"[6]; measured here: combination with BGB at IC20, at 0.5 µM",-56.3% and -39.2%
same,inhibition,"[6]; measured here: combination with cisplatin at IC20, at 0.5 µM",-66.3% and -96.2%
same,inhibition,[7]; at 0.5 µM,7.62% (inactive) and 7.36% (inactive)
same,inhibition,"[7]; measured here: combo with BGB at IC20, at 0.5 µM",6.39% and 25.3%
same,inhibition,"[7]; measured here: combo with cisplatin at IC20, at 0.5 µM",10.3% and -5.76%
same,inhibition,[8]; at 0.5 µM,-17.7% (inactive) and -11.8% (inactive)
same,inhibition,"[8]; measured here: inhibition with BGB combination, at 0.05 µM",-38.9% and -10.5%
same,inhibition,"[8]; measured here: inhibition with cisplatin combination, at 0.05 µM",-22.8% and -21.6%
same,inhibition,[9]; at 0.5 µM,-20.6% (inactive) and -7.54% (inactive)
same,inhibition,[9]; [20],-10.7% and -19.4%
same,inhibition,[9]; [21],-1.17% and -0.403%
same,inhibition,[10]; at 0.5 µM,-4.77% (inactive) and 5.99% (inactive)
same,inhibition,"[10]; measured here: BGB combination, at 0.5 µM",-12.3% and -2.46%
same,inhibition,"[10]; measured here: BGB combination, at 5 µM",12% and 36.8%
same,inhibition,"[10]; measured here: cisplatin combination, at 0.5 µM",-5.91% and 6.1%
same,inhibition,"[10]; measured here: cisplatin combination, at 5 µM",53.8% and 59%
same,inhibition,"[11]; BGB combination, concentration series, at 5 µM",25.6% and 35%
same,inhibition,[11]; at 0.5 µM,-10.5% (inactive) and -13.3% (inactive)
same,inhibition,"[11]; cisplatin combination, concentration series, at 5 µM",31% and 30.9%
same,inhibition,[12],-0.46% (inactive) and -4.98% (inactive)
same,inhibition,[12]; measured here: combo with BGB IC20,-4.03% and -6.91%
same,inhibition,[12]; measured here: combo with cisplatin IC20,5.16% and -6.91%
same,inhibition,[13]; at 0.5 µM,-12.1% (inactive) and 5.54% (inactive)
same,inhibition,"[13]; cisplatin combination, at 0.5 µM",-10.6% and -1.11%
same,inhibition,"[13]; cisplatin combination, at 5 µM",8.87% and -169%
same,inhibition,"[13]; measured here: BGB IC40 combination 0.05 uM, at 0.05 µM",37% and -7.52%
same,inhibition,"[13]; single agent, at 5 µM",37.7% and 19.1%
same,inhibition,[14]; at 0.5 µM,-17.1% (inactive) and -8.27% (inactive)
same,inhibition,"[14]; cisplatin combo, at 5 µM",-4.48% and -9.87%
same,inhibition,"[14]; measured here: BGB IC40 combination, at 0.05 µM",-4.59% and 4.5%
same,inhibition,[14]; [20],-16.3% and -34.1%
same,inhibition,"[14]; single agent, at 5 µM",-7.05% and 22%
same,inhibition,[15]; at 0.5 µM,-60.9% (inactive) and -11.4% (inactive)
same,inhibition,[15]; [18],-68.8% and -40.3%
same,inhibition,[15]; [19],-56.9% and 1.42%
same,inhibition,"[15]; single agent, at 0.05 µM",-40.9% and -9.94%
same,inhibition,"[15]; single agent, at 5 µM",58.9% and 60.8%
Cc1cccc2c(=O)n(Cc3ccc(Cl)s3)cnc12,z-score,[16],0.23 (inactive)
